Source: PubChem BioAssay AID1347172 (National Center for Advancing Translational Sciences (NCATS), 2019)
Records with an inconclusive call do not appear. A call without a number means that no potency is given here. The source made the active and inactive calls. The call rests on the fitted dose curve; in most records, active means well fitted inhibition curve with a large enough effect; inconclusive means small, poorly fitted or top-dose-only effect; inactive means flat fitted curve, though single readings scatter.

Experiment: Secondary qRT-PCR qHTS assay for selected Zika virus inhibitors
Description: Assay Submitters (PI): Avindra Nath, Ph.D., National Institute of Neurological Disorders and Stroke (NINDS), Bethesda, MD Radhakrishnan Padmanabhan, Ph.D., Georgetown University (GU), Washington D.C. Zika Virus causes congenital defects, including microcephaly and is associated with Guillain-Barre syndrome, eningoencephalitis and myelitis in infected adult. […] Using a target-based approach, we hope to establish a screening paradigm to uncover novel, cell-active NS2B-NS3 protease (Zika Virus) specific inhibitors from NCATS' collection of small molecules using qHTS. […] Four assay panel was created to identify potential Zika Virus inhibitors. Namely, (1) GU unlinked NS2B-NS3 AMC tagged protease qHTS, (2) GU unlinked NS2B-NS3 Rhodamine tagged protease qHTS, (3) NINDS linked NS2B-NS3 AMC tagged protease qHTS, (4) NINDS linked NS2B-NS3 Rhodamine tagged protease qHTS. Inhibitors of the Zika virus primary screens are confirmed using qRT-PCR secondary assays, qRT-PCR mCherry orthogonal assay, and qRT-PCR viability counterscreen. Early Translation Branch (ETB) National Center for Advancing Translational Sciences (NCATS), Rockville, MD National Institute of Health (NIH), Bethesda, Maryland
384-well ZIKV qRT-PCR Assay: Vero cells were treated with the indicated compounds at different concentrations, infected with ZIKV (MOI=1) and incubated at 37 degrees C for 3 hours to permit virus invasion. After 3 hr, supernatant was removed, and cells were washed once to remove extracellular virus. After a further 21 hr incubation, infected cells were washed three times with cold PBS (4 degrees C). Plates were then process using the TaqmanGene Expression Cells-to-Ct Kit (ThermoFisher Scientific) following the manufactures protocol. Primers directed to the NS5 sequence (F-[…]; R-GCTCGGCCAATCAGTTCA) along with Taqman probe (FAM-[…]-BHQ; Biosearch Technologies) were used to quantify drug inhibition of viral load. Reactions were run at initial 95 degrees C for 10 min, then 40 cycles of 95 degrees C for 20 sec and 60 degrees C for 40 sec using a LightCycler 480 (Roche). Relative viral copy numbers were generated by normalizing to cells treated with vehicle.

Row | Structure (SMILES) | Potency
1 | O=C(Nc1ccc(Br)cc1)c1cc(Br)cc(Br)c1O | 22.4 µM (active)
2 | C[C@]12CC[C@@H]3c4ccc(OC(=O)N(CCCl)CCCl)cc4CC[C@H]3[C@@H]1CC[C@@H]2O | inactive
3 | Oc1c(Cl)c(Cl)c(Cl)c(Cl)c1Cl | inactive
4 | CN(C)[C@@H]1C(=O)C(C(N)=O)=C(O)[C@@]2(O)C(=O)C3=C(O)c4c(O)ccc(Cl)c4[C@@](C)(O)[C@H]3C[C@@H]12 | inactive
5 | CN(C)[C@@H]1C(=O)C(C(N)=O)=C(O)[C@@]2(O)C(=O)C3=C(O)c4c(O)cccc4[C@@](C)(O)[C@H]3C[C@@H]12 | inactive
